Test results from the supplement of paper PMC9694430.
Several values for one entry are separate records, joined by “and”; a condition that tells them apart may be missing. Identical values can stand only once.

How the values were obtained:
Assay in all cases: thermal shift delta Tm vs DMSO control; higher = stronger stabilization (binding)
Conditions in all cases: 12.5 µM; protein concentration 2 µM
LOC_OS02G45750-cb003 = system: LOC_OS02G45750-cb003
Outline: (§1)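 Purified, E. coli-expressed rice kinase domain constructs were tested by differential scanning fluorimetry in 96-well plates: 19.5 μl of 2 μM kinase in 100 mM potassium phosphate pH 7.5, 150 mM NaCl, 10% glycerol, 5 × SYPRO Orange, plus compound in DMSO. Fluorescence was read from 25°C to 95°C at 0.05°C/s. Melting temperatures came from Boltzmann fits, and the shift is the triplicate mean relative to protein with DMSO alone.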

LOC_OS02G54510-cb004 = system: LOC_OS02G54510-cb004
Outline: as §1

LOC_OS03G04050-cb001 = system: LOC_OS03G04050-cb001
Outline: as §1

LOC_OS03G12390-cb001 = system: LOC_OS03G12390-cb001
Outline: as §1

LOC_OS03G27990-cb004 = system: LOC_OS03G27990-cb004
Outline: as §1

LOC_OS03G50450-cb001 = system: LOC_OS03G50450-cb001
Outline: as §1

LOC_OS03G50810-cb003 = system: LOC_OS03G50810-cb003
Outline: as §1

LOC_OS04G35114-cb001 = system: LOC_OS04G35114-cb001
Outline: as §1

LOC_OS04G38480-cb003 = system: T1, LOC_OS04G38480-cb003
T1 sequence (whole entry): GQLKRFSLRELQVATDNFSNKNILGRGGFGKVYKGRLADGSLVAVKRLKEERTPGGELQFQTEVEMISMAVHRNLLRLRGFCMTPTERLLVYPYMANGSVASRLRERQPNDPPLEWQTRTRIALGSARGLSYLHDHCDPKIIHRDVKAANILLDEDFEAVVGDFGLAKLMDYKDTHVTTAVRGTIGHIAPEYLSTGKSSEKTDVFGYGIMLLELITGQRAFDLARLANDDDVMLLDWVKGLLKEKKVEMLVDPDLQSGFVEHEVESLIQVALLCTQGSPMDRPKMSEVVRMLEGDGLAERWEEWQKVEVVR
Outline: as §1

LOC_OS04G41100-cb001 = system: T2, LOC_OS04G41100-cb001
T2 sequence (whole entry): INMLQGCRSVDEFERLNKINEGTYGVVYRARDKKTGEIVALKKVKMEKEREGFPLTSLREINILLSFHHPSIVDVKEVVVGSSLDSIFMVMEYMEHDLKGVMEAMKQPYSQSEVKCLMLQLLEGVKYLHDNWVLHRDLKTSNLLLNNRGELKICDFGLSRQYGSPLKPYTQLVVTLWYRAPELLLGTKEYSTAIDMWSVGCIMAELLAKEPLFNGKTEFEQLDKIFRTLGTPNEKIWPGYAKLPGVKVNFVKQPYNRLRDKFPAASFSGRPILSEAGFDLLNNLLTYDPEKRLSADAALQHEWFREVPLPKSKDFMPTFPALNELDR
Outline: as §1

LOC_OS04G57630-cb004 = system: LOC_OS04G57630-cb004
Outline: as §1

LOC_OS05G07850-cb002 = system: LOC_OS05G07850-cb002
Outline: as §1

LOC_OS05G16824-cb004 = system: LOC_OS05G16824-cb004
Outline: as §1

LOC_OS05G28520-cb001 = system: LOC_OS05G28520-cb001
Outline: as §1

LOC_OS05G30820-cb001 = system: LOC_OS05G30820-cb001
Outline: as §1

LOC_OS05G43570-cb004 = system: LOC_OS05G43570-cb004
Outline: as §1

LOC_OS06G16330-cb003 = system: LOC_OS06G16330-cb003
LOC_OS06G16330-cb003, sequence (as listed by the source): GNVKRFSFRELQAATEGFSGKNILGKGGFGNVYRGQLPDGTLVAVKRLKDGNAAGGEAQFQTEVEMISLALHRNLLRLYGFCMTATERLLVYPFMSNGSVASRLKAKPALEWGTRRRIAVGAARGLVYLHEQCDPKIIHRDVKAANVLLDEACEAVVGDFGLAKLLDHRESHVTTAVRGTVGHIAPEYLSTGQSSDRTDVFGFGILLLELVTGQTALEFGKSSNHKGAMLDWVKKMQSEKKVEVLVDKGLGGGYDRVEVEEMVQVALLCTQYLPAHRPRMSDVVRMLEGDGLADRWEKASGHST
Outline: as §1

LOC_OS06G22820-cb001 = system: T3, LOC_OS06G22820-cb001
T3 sequence (whole entry): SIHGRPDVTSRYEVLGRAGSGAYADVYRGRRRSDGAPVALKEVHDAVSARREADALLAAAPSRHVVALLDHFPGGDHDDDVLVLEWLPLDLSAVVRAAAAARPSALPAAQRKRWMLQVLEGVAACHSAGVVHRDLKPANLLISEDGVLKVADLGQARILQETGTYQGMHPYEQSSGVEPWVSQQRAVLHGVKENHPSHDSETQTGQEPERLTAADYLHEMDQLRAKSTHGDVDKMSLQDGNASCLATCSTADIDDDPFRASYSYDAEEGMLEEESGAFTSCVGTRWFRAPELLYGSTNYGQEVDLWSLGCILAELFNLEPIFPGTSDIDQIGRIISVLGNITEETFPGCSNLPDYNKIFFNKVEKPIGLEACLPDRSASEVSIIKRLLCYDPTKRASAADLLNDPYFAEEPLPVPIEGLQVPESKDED
Outline: as §1

LOC_OS07G06570-cb004 = system: LOC_OS07G06570-cb004
Outline: as §1

LOC_OS07G07230-cb001 = system: LOC_OS07G07230-cb001
Outline: as §1

Structure (SMILES)	thermal shift delta Tm (LOC_OS02G45750-cb003)	thermal shift delta Tm (LOC_OS02G54510-cb004)	thermal shift delta Tm (LOC_OS03G04050-cb001)	thermal shift delta Tm (LOC_OS03G12390-cb001)	thermal shift delta Tm (LOC_OS03G27990-cb004)	thermal shift delta Tm (LOC_OS03G50450-cb001)	thermal shift delta Tm (LOC_OS03G50810-cb003)	thermal shift delta Tm (LOC_OS04G35114-cb001)	thermal shift delta Tm (LOC_OS04G38480-cb003)	thermal shift delta Tm (LOC_OS04G41100-cb001)	thermal shift delta Tm (LOC_OS04G57630-cb004)	thermal shift delta Tm (LOC_OS05G07850-cb002)	thermal shift delta Tm (LOC_OS05G16824-cb004)	thermal shift delta Tm (LOC_OS05G28520-cb001)	thermal shift delta Tm (LOC_OS05G30820-cb001)	thermal shift delta Tm (LOC_OS05G43570-cb004)	thermal shift delta Tm (LOC_OS06G16330-cb003)	thermal shift delta Tm (LOC_OS06G22820-cb001)	thermal shift delta Tm (LOC_OS07G06570-cb004)	thermal shift delta Tm (LOC_OS07G07230-cb001)
COc1ccc2c(Oc3ccc(NC(=O)c4c(C)n(CC(C)(C)O)n(-c5ccccc5)c4=O)nc3)ccnc2c1	1.4 °C	0.7 °C	0.2 °C	0.21 °C	0.18 °C	0.38 °C	0.39 °C	0.36 °C	1.95 °C	0.3 °C	1.04 °C	9.73 °C	-1.1 °C	0.15 °C	0.52 °C	1.07 °C	5.11 °C	0.68 °C	0.62 °C	-0.14 °C
Cc1cc(Nc2cc(Cl)nc(Oc3ccc([N+](=O)[O-])cc3)n2)n[nH]1 [Autophinib]	1.3 °C	0.33 °C	0.63 °C	0.34 °C	0.56 °C	0.75 °C	0.7 °C	0.47 °C	1.06 °C	1.26 °C	-0.11 °C	0.97 °C	-0.37 °C	0.34 °C	0.1 °C	0.13 °C	0.35 °C	0.51 °C	1.89 °C	0.73 °C
CC(C)[C@H](CO)Nc1nc(Nc2cccc(Cl)c2)c2ncn(C(C)C)c2n1 [Purvalanol A]	5.95 °C	2.06 °C	0.15 °C	3.95 °C	3.63 °C	7.22 °C	2.8 °C	6.09 °C	1.87 °C	0.54 °C	1.65 °C	4.54 °C	10.1 °C	1.68 °C	2.51 °C	0.79 °C	2.99 °C	0.25 °C	0.14 °C	-0.31 °C
O=C(NC1CCNCC1)c1n[nH]cc1NC(=O)c1c(Cl)cccc1Cl	0.66 °C and 1.33 °C	0.11 °C and 0.36 °C	0.15 °C and 0.29 °C	0.1 °C and 0.19 °C	0.04 °C and 0.36 °C	0.11 °C and 0.36 °C	0.29 °C and 0.51 °C	0.48 °C and 0.71 °C	0.07 °C and 1.75 °C	7.15 °C and 7.57 °C	-0.08 °C and 0.55 °C	0.37 °C and 0.45 °C	-3.35 °C and -1.47 °C	0.1 °C and 0.64 °C	0.56 °C and 0.5 °C	0.07 °C and 0.69 °C	-0.07 °C and 0.05 °C	0.77 °C and 1.12 °C	0.44 °C and 0.91 °C	0.04 °C and 0.01 °C
Cn1c(Nc2ccc(C(F)(F)F)cc2)nc2cc(Oc3ccnc(-c4ncc(C(F)(F)F)[nH]4)c3)ccc21	2.26 °C	2.15 °C	0.84 °C	2.43 °C	0.45 °C	1.16 °C	1.92 °C	1.17 °C	4.08 °C	1.82 °C	1.62 °C	0.57 °C	1.67 °C	0.86 °C	0.81 °C	3.24 °C	1.24 °C	2.74 °C	1.82 °C	-0.2 °C
